Source: PMC5540273 (PLoS ONE, 2017)

Experiments:
Settings in all cases: concentration: 1 μM, replicates: in singlicate; n = 1
[1] = test system: T1, RSK2(Kin.Dom.2-C-terminal)
T1 construct: gene RPS6KA3

[2] = test system: T2, RSK3(Kin.Dom.1-N-terminal)
T2 construct: gene RPS6KA2

[3] = test system: T3, RSK3(Kin.Dom.2-C-terminal)
T3 construct: gene RPS6KA2

[4] = test system: T4, RSK4(Kin.Dom.1-N-terminal)
T4 construct: gene RPS6KA6

[5] = test system: T5, RSK4(Kin.Dom.2-C-terminal)
T5 construct: gene RPS6KA6

S6K1 = test system: S6K1
SBK1 = test system: SBK1
SGK2 = test system: SGK2
SGK3 = test system: SGK3
SGK = test system: SGK
SIK2 = test system: SIK2
SIK = test system: SIK
SLK = test system: SLK
SNARK = test system: T6, SNARK
T6 construct: gene NUAK2

SNRK = test system: SNRK
SRC = test system: SRC
SRMS = test system: SRMS
SRPK1 = test system: SRPK1
SRPK2 = test system: SRPK2
SRPK3 = test system: SRPK3
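Further: KINOMEscan kinase panel screen.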

Structure (SMILES)	%Inh [1]	%Inh [2]	%Inh [3]	%Inh [4]	%Inh [5]	%Inh (S6K1)	%Inh (SBK1)	%Inh (SGK2)	%Inh (SGK3)	%Inh (SGK)	%Inh (SIK2)	%Inh (SIK)	%Inh (SLK)	%Inh (SNARK)	%Inh (SNRK)	%Inh (SRC)	%Inh (SRMS)	%Inh (SRPK1)	%Inh (SRPK2)	%Inh (SRPK3)
COc1cc(Nc2nccc(N3CCC(NC(=O)Nc4cc(C)ccc4C)C3)n2)cc(OC)c1OC (centres unmarked) [GSK1379762]	2%	9%	0%	0%	14%	3%	6%	12%	0%	0%	6%	0%	23%	23%	0%	24%	0%	53%	0%	29%
Cc1cccc(-c2cc(Nc3ccncc3)c3ccccc3n2)n1 [GSK223675]	0%	5%	10%	0%	21%	0%	3%	0%	0%	0%	0%	0%	0%	0%	0%	0%	0%	5%	0%	0%
Cc1cccc(-c2nc(Nc3cccc(C(N)=O)c3)c3ccccc3n2)n1 [GW876019]	49%	2%	27%	0%	9%	8%	0%	0%	0%	0%	63%	14%	14%	0%	0%	0%	33%	17%	23%	4%
Cc1ccc(C(=O)Nc2ccc(Nc3ccnc4cc(-c5ccccn5)ccc34)cc2O)cc1.Cl [GW440146]	4%	6%	0%	0%	1%	7%	10%	0%	0%	0%	0%	18%	0%	0%	0%	56%	80%	27%	0%	3%
CC(C)(C)c1ccc(C(=O)Nc2cn3cc(Cl)ccc3n2)cc1	28%	0%	23%	45%	22%	0%	0%	6%	0%	8%	0%	4%	24%	0%	0%	0%	0%	0%	0%	0%
COC(=O)c1c(-c2ccccc2)c2cc(C(=O)O)ccc2c(=O)n1Cc1ccccc1	0%	0%	0%	0%	5%	0%	0%	25%	5%	23%	0%	0%	16%	5%	0%	0%	0%	0%	0%	0%
COc1cc2ncn(-c3cc(OCC4CCCO4)c(C(N)=O)s3)c2cc1OC (centres unmarked) [GSK204607]	0%	9%	2%	0%	22%	0%	0%	0%	0%	0%	93.5%	0%	96.3%	39%	0%	0%	0%	28%	11%	0%
COc1ccc2nc(-c3cccc(C)n3)nc(Nc3ccncc3)c2c1 [GSK204919]	19%	19%	0%	0%	26%	1%	21%	0%	0%	0%	2%	0%	9%	0%	0%	5%	0%	26%	0%	16%
C[C@@H]1CCCCN1c1cc(-c2ccc3c(N)n[nH]c3c2)nc(N)n1 [GSK2258759]	0%	0%	19%	0%	24%	0%	0%	0%	3%	0%	0%	0%	0%	2%	0%	0%	0%	0%	0%	0%
COc1cccc(-c2cc(-c3c[nH]nc3-c3ccccn3)ccn2)c1 [GW680338]	33%	0%	0%	0%	48%	6%	15%	4%	7%	7%	0%	0%	0%	11%	0%	0%	2%	96.8%	8%	0%
